Experimental findings from PubChem BioAssay are described below.

Assay [1] can be described thus: inhibitors of TNFa-induced NFkB p65 translocation, primary screen, imaging, HUVEC, MLSMR starter and 10KST1 sets (AID 438;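 active = inhibition above 20% together with a positive visual image hit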;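 note: compound added about 3h40 before a 20 min TNFalpha stimulation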;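 for inhibition: signal is the nuclear over cytoplasmic p65 intensity ratio per well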). The following applies: HUVEC TNFa-induced p65 nuclear translocation; cell count: measured here: nuclei count (cytotoxicity indicator), at 2.08 µM; inhibition: at 2 µM, stronger effect = higher value, 0% TNFa-plus-vehicle, 100% no-TNFa wells.
Assay [2] is described as follows: inhibitors of mutant huntingtin aggregation, primary screen, imaging, exon1htt(103Q)mCFP cells, high-content imaging (AID 483).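 For nuclei count: percent of the per-plate median nuclei count of sample wells.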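 Note: compound exposure lasted 3 days before fixation.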 The conditions noted are these: exon1htt(103Q)mCFP cell line, aggregate imaging, at 2 µM; inhibition of aggregation: stronger effect = higher value; nuclei count: measured here: cell count, toxicity.
Assay [3] in a line: inhibitors of E-selectin induction by TNFa, primary screen, imaging, HUVEC, immunofluorescence, MLSMR starter and 10KST1 sets (AID 487;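 active = visually confirmed hit in the image check and inhibition above 20%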;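 for inhibition: signal is fraction of cell area covered by stained E-selectin grains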;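 for nuclei count: 100% = median nuclei count of all wells on the same plate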). The conditions noted are these: HUVEC TNFalpha-induced E-selectin immunofluorescence imaging, at 2 µM; inhibition: stronger effect = higher value; nuclei count: measured here: cell number, toxicity.
The target in assay [4] is Voltage-gated potassium channel subunit beta-2 (Rattus norvegicus) (UniProt P62483). Put plainly: KvBeta enzyme negative modulators, primary screen, biochemical, NADPH fluorescence (AID 622;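 active = fluorescence slope higher than the sample average by over 3 SD, cut at about -0.22 in these data, passing the limit was not always enough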;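 note: slope of raw intensity against log time taken from 70 to 1610 s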). The conditions noted are these: recombinant KvBeta, 4-cyanobenzaldehyde reduction, at 10 µM, stronger effect = higher value.
Chain of Voltage-gated potassium channel subunit beta-2 (Rattus norvegicus) (P62483 whole entry, looked up): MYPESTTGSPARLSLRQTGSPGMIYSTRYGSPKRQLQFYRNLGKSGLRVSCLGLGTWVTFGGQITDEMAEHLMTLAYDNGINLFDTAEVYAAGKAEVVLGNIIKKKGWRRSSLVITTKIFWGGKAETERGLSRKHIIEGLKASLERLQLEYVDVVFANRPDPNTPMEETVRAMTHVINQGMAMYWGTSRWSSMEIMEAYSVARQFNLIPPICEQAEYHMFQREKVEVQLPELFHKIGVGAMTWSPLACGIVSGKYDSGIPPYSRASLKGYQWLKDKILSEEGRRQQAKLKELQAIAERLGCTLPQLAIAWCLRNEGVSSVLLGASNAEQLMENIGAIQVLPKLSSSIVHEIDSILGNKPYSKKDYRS
Assay [5] shares this target. Put plainly: KvBeta positive modulators, primary screen, biochemical, NADPH fluorescence (AID 623;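 active = NADPH fluorescence slope more negative than the mean of all samples by about 3 SD, 99.7% confidence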;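 note: fluorescence intensity change per second fitted from 20 to 320 s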). The following applies: Recombinant KvBeta, NADPH fluorescence decrease slope, 10 min; at 10 µM; stronger effect = lower value.
In assay [6] the target is Alpha-2C adrenergic receptor (Homo sapiens) (UniProt P18825). Put plainly: modulators of alpha2C/GIRK thallium flux, primary screen, cell-based, HEK293 alpha2C/GIRK1/2 (AID 624;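 active = fluorescence slope after compound addition differing from the mean of all screened samples at 99.7% confidence, in either direction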;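 note: slope of fluorescence ratio to pre-addition baseline per second over 15 to 24 s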). The conditions noted are these: thallium flux BTC fluorescence, at 10 µM, actives lie on both sides.
Chain of Alpha-2C adrenergic receptor (Homo sapiens) (P18825 whole entry, looked up): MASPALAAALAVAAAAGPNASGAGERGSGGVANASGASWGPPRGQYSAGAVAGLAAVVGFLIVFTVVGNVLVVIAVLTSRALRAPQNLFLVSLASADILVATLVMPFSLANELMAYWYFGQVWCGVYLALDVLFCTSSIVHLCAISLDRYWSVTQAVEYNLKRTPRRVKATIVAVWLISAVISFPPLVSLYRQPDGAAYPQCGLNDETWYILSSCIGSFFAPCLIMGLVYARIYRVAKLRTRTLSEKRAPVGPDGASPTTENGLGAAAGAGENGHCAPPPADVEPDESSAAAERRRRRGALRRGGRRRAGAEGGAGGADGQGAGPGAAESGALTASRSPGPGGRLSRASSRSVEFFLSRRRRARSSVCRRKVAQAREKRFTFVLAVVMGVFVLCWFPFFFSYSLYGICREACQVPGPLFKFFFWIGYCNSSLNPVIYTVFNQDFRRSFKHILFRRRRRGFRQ
Assay [7] can be described thus: inhibitors of Sendai virus-induced IRF3 signaling, primary screen, TLR/RLR signaling modifier project, cell-based, Sendai virus stimulus, luciferase, 10K MLSCN set (AID 602276;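 active = inhibition at or above 50% at 10 µM; inactive = inhibition below 50%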;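 note: firefly luciferase from ISG56 promoter only with Renilla not read in this screen; 0% = Sendai virus plus DMSO and 100% = medium plus DMSO without virus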). The conditions noted are these: HEK293 RL24 IRF3 luciferase reporter, at 10 µM, stronger effect = higher value. On the technique in general: A reporter such as luciferase makes a cellular process visible.

The nature of assay [8]: inhibitors of poly I:C-induced TLR3 signaling, primary screen, cell-based, poly I:C stimulus, luciferase, 10K MLSCN set (AID 602277;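 active = inhibition of the reporter signal at or above 50%; inactive = inhibition below 50%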). The following applies: HEK293-TLR3 RL24 IRF3 luciferase reporter, at 10 µM, stronger effect = higher value.

Each structure is given as a SMILES string. Active and inactive are the calls of the source.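 Rule for the calls, unless noted: active = visual image review flags a hit and inhibition of aggregation exceeds 20%; inconclusive = visual hit but inhibition at or below 20%; inactive = no hit on visual image review.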

Turning to `O=C(C1CCCN1S(=O)(=O)c1cccc2cccnc12)N1CCn2c1nc1ccccc12` (centres undefined), the cell count in assay [1] was found to be 626. Besides, the inhibition – broadly, the relative decrease from the control value, in per cent – in assay [1] is -1.1% (inactive); in assay [3], -28.6% (inactive); in assay [7], 8.59% (inactive); in assay [8] it was 21.7% (inactive). In assay [2], the inhibition of aggregation is -15.8% (inactive). Also, the nuclei count stood at 117% in assay [2] and 124% in assay [3]. Further, the fluorescence slope in assay [4] was -0.63 (inactive). For the same compound, the NADPH fluorescence slope in assay [5] is -1.3e-05 (inactive). The slope in assay [6] is 0.00657 (inactive).

For `O=C(Cn1cnc2c(cnn2-c2ccc(F)cc2)c1=O)N1CCN(c2ccccc2)CC1`, in assay [1], the cell count came to 341. Besides, the inhibition was -6% (inactive) in assay [1], -79.8% (inactive) in assay [3], 4.22% (inactive) in assay [7] and 8.47% (inactive) in assay [8]. In addition, the inhibition of aggregation in assay [2] was -0.4% (inactive). Besides, the nuclei count was determined as 90.7% in assay [2] and 108% in assay [3]. The fluorescence slope in assay [4] is -0.506 (inactive). Besides, the NADPH fluorescence slope in assay [5] was -2.6e-06 (inactive). In assay [6], the slope was 0.00638 (inactive).

Consider `O=C(NCc1ccco1)c1c2c(nc3ccccc13)CCC2`, for which the cell count in assay [1] was 301. Besides, the inhibition in assay [1] is -1.7% (inactive); in assay [3], -7.8% (inactive); in assay [7] it was 5.99% (inactive); in assay [8] it was 7.89% (inactive). In assay [2], the inhibition of aggregation was 11.3% (inactive). For the same compound, the nuclei count in assay [2] stood at 87.3%; in assay [3] it was 83.7%. Further, in assay [4], the fluorescence slope is -0.494 (inactive). The NADPH fluorescence slope in assay [5] was -5.2e-05 (inactive). Further, in assay [6], the slope is 0.00639 (inactive).

For the compound `Cc1cccc(-n2nnnc2SCc2csc(-c3ccccc3)n2)c1`, the cell count in assay [1] came to 413. Further, the inhibition in assay [1] was 2.9% (inactive); in assay [3] it was -106% (inactive); in assay [7], 9.28% (inactive); in assay [8], 6.25% (inactive). The inhibition of aggregation in assay [2] was -8.3% (inactive). For the same compound, the nuclei count in assay [2] was 125%; in assay [3], 127%. Moreover, the fluorescence slope in assay [4] was -0.502 (inactive). The NADPH fluorescence slope in assay [5] is -3.3e-05 (inactive). Besides, the slope in assay [6] was 0.00568 (inactive).

`Cc1cccc(OCc2nc(C#N)c(NCCN(C)C)o2)c1`: the cell count in assay [1] was found to be 628. Also, the inhibition in assay [1] is -2.9% (inactive); in assay [3], -27.6% (inactive); in assay [7] it was 9.05% (inactive); in assay [8] it was 28.8% (inactive). In addition, in assay [2], the inhibition of aggregation is -1.8% (inactive). Also, the nuclei count in assay [2] came out at 102%; in assay [3] it was 105%. Also, the fluorescence slope in assay [4] is -0.514 (inactive). Moreover, the NADPH fluorescence slope in assay [5] is -3.5e-05 (inactive). In addition, the slope in assay [6] was 0.00503 (inactive).

Turning to `O=C(NC1CCCCCC1)c1c(F)c(F)c(F)c(F)c1F`, the cell count in assay [1] was 448. For the same compound, the inhibition was 1.8% (inactive) in assay [1], 1.8% (inactive) in assay [3], 1.12% (inactive) in assay [7] and 12.3% (inactive) in assay [8]. Also, the inhibition of aggregation in assay [2] was 3.9% (inactive). Moreover, the values for the nuclei count in assay [2] and in assay [3] were 104% and 118%, respectively. In assay [4], the fluorescence slope is -0.299 (inactive). Besides, in assay [5], the NADPH fluorescence slope is -1.4e-05 (inactive). Moreover, the slope in assay [6] is 0.00585 (inactive).

Consider `CCn1c(SCc2cc(=O)[nH]c3ccccc23)nc2c1c(=O)n(C)c(=O)n2C`, for which, in assay [1], the cell count worked out at 350. Further, the inhibition was 1% (inactive) in assay [1], -38.3% (inactive) in assay [3], 4.21% (inactive) in assay [7] and 14.7% (inactive) in assay [8]. For the same compound, in assay [2], the inhibition of aggregation is -9.3% (inactive). Besides, the nuclei count in assay [2] is 93.3%; in assay [3] it was 99.2%. For the same compound, the fluorescence slope in assay [4] is -0.336 (inactive). Also, the NADPH fluorescence slope in assay [5] was -3.5e-05 (inactive). Further, in assay [6], the slope is 0.00504 (inactive).

Consider `CC(Oc1ccccc1)C(=O)NC1CCN(Cc2ccccc2)CC1` (centres undefined), for which, in assay [1], the cell count was found to be 705. For the same compound, the inhibition in assay [1] was -5.2% (inactive); in assay [3] it was 0.4% (inactive); in assay [7], 11.2% (inactive); in assay [8] it was 21.3% (inactive). Also, the inhibition of aggregation in assay [2] is 2.1% (inactive). For the same compound, the nuclei count in assay [2] was determined as 108%; in assay [3], 103%. Also, the fluorescence slope in assay [4] was -0.418 (inactive). In addition, in assay [5], the NADPH fluorescence slope is -1.8e-05 (inactive). In addition, the slope in assay [6] is 0.00578 (inactive).

`Cc1cc(C)n(-c2ccc(N3CCOCC3)nn2)n1`: in assay [1], the cell count was 610. The inhibition is -5.2% (inactive) in assay [1], -27.5% (inactive) in assay [3], -5.9% (inactive) in assay [7] and -11.9% (inactive) in assay [8]. The inhibition of aggregation in assay [2] is -8.5% (inactive). In addition, the results for the nuclei count in assay [2] and in assay [3] were 100% and 120%, respectively. Moreover, the fluorescence slope in assay [4] is -0.4 (inactive). The NADPH fluorescence slope in assay [5] was -7.8e-06 (inactive). Further, the slope in assay [6] is 0.0039 (inactive).

In the case of `Cc1cccn2c(=O)c3cc(C(=O)N4CCCc5ccccc54)n(C)c3nc12`, the cell count in assay [1] is 232. Moreover, the inhibition in assay [1] is 15.9% (inactive); in assay [3] it was 29.9% (inactive); in assay [7], 6.77% (inactive); in assay [8] it was 17.7% (inactive). Moreover, in assay [2], the inhibition of aggregation was 10.9% (inactive). Also, the figures for the nuclei count in assay [2] and in assay [3] were 98.7% and 96%, respectively. For the same compound, the fluorescence slope in assay [4] was -0.556 (inactive). For the same compound, in assay [5], the NADPH fluorescence slope was -3.1e-05 (inactive). The slope in assay [6] is 0.00631 (inactive).

`CCOc1ccccc1C1CC(c2ccc(Br)cc2)Nc2nc(N)nn21` (centres undefined): the cell count in assay [1] was 593. In addition, the inhibition in assay [1] was 6.9% (inactive); in assay [3] it was -14.1% (inactive); in assay [7], 18.7% (inactive); in assay [8], 33.7% (inactive). Further, the inhibition of aggregation in assay [2] is 19.2% (inactive). For the same compound, the nuclei count in assay [2] was found to be 94.5%; in assay [3] it was 107%. Moreover, the fluorescence slope in assay [4] was -0.512 (inactive). In addition, in assay [5], the NADPH fluorescence slope is -4.3e-05 (inactive). Besides, in assay [6], the slope is 0.0067 (inactive).

In the case of `CC(Oc1ccccc1)C(=O)Nc1ccc(S(=O)(=O)NCC2CCCO2)cc1` (centres undefined), in assay [1], the cell count worked out at 377. The inhibition in assay [1] was 5% (inactive); in assay [3], -84.8% (inactive); in assay [7], 20.7% (inactive); in assay [8], 98.9% (active). Further, the inhibition of aggregation in assay [2] is 17.7% (inactive). Besides, the nuclei count in assay [2] came out at 81.9%; in assay [3], 99.2%. The fluorescence slope in assay [4] was -0.411 (inactive). In addition, in assay [5], the NADPH fluorescence slope was 1.4e-05 (inactive). The slope in assay [6] was 0.00888 (inactive).

For `COc1cc(Nc2cc(C)nc3ncnn23)cc(OC)c1OC`, the cell count in assay [1] was found to be 649. Further, the inhibition in assay [1] was -6.3% (inactive); in assay [3] it was -23.8% (inactive); in assay [7], 1.55% (inactive); in assay [8], 31.7% (inactive). For the same compound, the inhibition of aggregation in assay [2] is -4.4% (inactive). Moreover, the figures for the nuclei count in assay [2] and in assay [3] were 109% and 112%, respectively. Besides, the fluorescence slope in assay [4] is -0.56 (inactive). For the same compound, the NADPH fluorescence slope in assay [5] is 1.9e-05 (inactive). Moreover, the slope in assay [6] is 0.0068 (inactive).

For the compound `COCCn1nnnc1C(c1ccc(OC)cc1)N1CCN(c2ccccc2F)CC1` (centres undefined), the cell count in assay [1] was found to be 476. Besides, the inhibition in assay [1] was -1.9% (inactive); in assay [3] it was -30.1% (inactive); in assay [7], 14.5% (inactive); in assay [8], 22.9% (inactive). In assay [2], the inhibition of aggregation is -4.8% (inactive). The nuclei count in assay [2] stood at 131%; in assay [3], 104%. In addition, the fluorescence slope in assay [4] is -0.585 (inactive). Also, the NADPH fluorescence slope in assay [5] was -9.6e-06 (inactive). Further, the slope in assay [6] was 0.00546 (inactive).
